High-throughput results (PubChem BioAssay)
Most compounds without a hit are left out; they make up all but 4.3% or so of the library.
MazEF act = MazEF (E. coli) toxin RNase activation. FAM/BHQ RNA-DNA oligo cleavage fluorescence, 5 h. hit rate 0.32% among 350,000. activation, % at 20 µM; in the data active = activation above about 50%
BoNT F protease = inhibitors of Botulinum neurotoxin F light chain protease. Multiplex microsphere protease cleavage assay, flow cytometry. inhibition, % at 10 µM. hit rate 0.22% among 360,000. AID 588497; in the data active = inhibition above about 35%, passing the limit was not always enough; inconclusive = no clear call, values can overlap the other calls
BoNT-A LC inh2 = BoNT A light chain protease inhibition | inhibition, % at 10 µM | multiplex microsphere protease substrate cleavage, flow cytometry | hit rate 0.17% among 360,000
PfHsp40 rescue = compounds rescuing yeast from Plasmodium falciparum HSP40 toxicity | hit rate 0.68% among 340,000 | growth rescue, % at 12.5 µM | AID 504582 | S. cerevisiae expressing PfHsp40, growth rescue, ATP luminescence; in the data active = growth rescue above about 28%, passing the limit was not always enough; inconclusive = no clear call, values can overlap the other calls;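 also: yeast W303a lacking pdr1 and pdr3 grown in galactose medium; growth measured after three days at 30 °C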
Anthrax LF prot = anthrax lethal factor protease inhibition; multiplex microsphere protease cleavage assay, LF; hit rate 0.12% among 360,000; inhibition, % at 10 µM; P15917
Target sequence (P15917 whole entry, looked up): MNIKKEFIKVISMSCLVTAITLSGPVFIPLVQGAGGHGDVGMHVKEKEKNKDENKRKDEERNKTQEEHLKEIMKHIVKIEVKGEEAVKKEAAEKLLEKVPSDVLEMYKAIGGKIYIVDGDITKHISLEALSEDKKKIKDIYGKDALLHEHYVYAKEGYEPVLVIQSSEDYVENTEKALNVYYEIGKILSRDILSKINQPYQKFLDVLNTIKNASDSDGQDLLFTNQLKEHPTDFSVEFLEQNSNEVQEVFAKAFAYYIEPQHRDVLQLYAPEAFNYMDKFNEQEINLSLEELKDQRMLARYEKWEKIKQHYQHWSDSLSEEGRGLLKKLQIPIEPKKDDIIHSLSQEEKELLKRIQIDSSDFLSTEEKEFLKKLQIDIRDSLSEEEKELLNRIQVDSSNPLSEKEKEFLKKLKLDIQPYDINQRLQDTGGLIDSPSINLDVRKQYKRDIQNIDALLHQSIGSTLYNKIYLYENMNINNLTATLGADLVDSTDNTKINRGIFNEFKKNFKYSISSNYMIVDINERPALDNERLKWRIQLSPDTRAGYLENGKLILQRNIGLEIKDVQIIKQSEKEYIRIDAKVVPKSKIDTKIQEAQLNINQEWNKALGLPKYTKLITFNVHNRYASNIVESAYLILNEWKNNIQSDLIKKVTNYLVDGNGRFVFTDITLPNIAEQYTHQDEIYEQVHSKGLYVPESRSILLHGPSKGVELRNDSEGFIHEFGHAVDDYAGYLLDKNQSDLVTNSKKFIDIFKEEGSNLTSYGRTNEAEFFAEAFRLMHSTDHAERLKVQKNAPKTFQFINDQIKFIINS
Autofluor counter = flagged as autofluorescent in microsphere protease counterscreen; compound autofluorescence counterscreen, microsphere flow cytometry; active compounds read high; fluorescence intensity (test concentration not listed); hit rate 3.1% among 360,000; in the data active = fluorescence intensity above about 16000; inconclusive = no clear call, values can overlap the other calls
Of the large screens only hits and unclear results are named; the others gave an inactive call. Rule as the data show it, unless noted: active = inhibition above about 30%; inconclusive = no clear call, values can overlap the other calls; inactive = below that.

COC(=O)c1sc2ccccc2c1C(=O)OC	BoNT-A LC inh2 inconclusive, Autofluor counter 22728
CCOC(=O)C(=Cc1ccc(-c2ccsc2C(=O)OC)o1)C(=O)OCC	Autofluor counter 22339
Cc1cc(NC(c2ccc(Cl)cc2)c2ccc3cccnc3c2O)no1 (stereo unspecified)	PfHsp40 rescue 44
O=C(Cc1ccc(-n2c(=S)[nH]c3ccccc3c2=O)cc1)N1CCN(c2ccccc2)CC1	Autofluor counter 22575
Fc1ccccc1COc1ccc(Br)cc1CNCc1ccncc1	PfHsp40 rescue 242
CCOC(=O)C(Cc1ccccc1)NC(=O)Cn1nnc(-c2ccccc2)n1 (stereo unspecified)	Autofluor counter 20857
CCOc1cccc(/C=N/N=C/c2cccc(OCC)c2O)c1O	none
C=C(C)CSc1nnc(-c2ccc(OC)cc2)n1N	Autofluor counter 19732
c1ccc(-c2ccc(C(c3ccccc3)n3ccnc3)cc2)cc1 (stereo unspecified)	PfHsp40 rescue 176
CCn1c(SCC(=O)NC2CCCCC2)nnc1-c1cccs1	Autofluor counter 20887
CC(C)(C)c1cc(NCCCn2ccnc2)n2ncc(-c3ccc(Cl)cc3)c2n1	BoNT-A LC inh2 inconclusive, PfHsp40 rescue 70, Autofluor counter 25531
COc1ccc2[nH]c3c(=O)n(CCCCC(=O)N4CCCC4)c(=S)[nH]c3c2c1	Autofluor counter 23557
Cc1cc(NS(=O)(=O)c2ccc(NC(=O)COc3ccccc3C(C)(C)C)cc2)no1	none
O=C(Nc1ccc(Br)cc1)C1CCN(C(=O)c2ccc(F)cc2)CC1	none
O=C(CN1CC(c2ccccc2)CC1=O)OCc1cccc(Br)c1 (stereo unspecified)	BoNT-A LC inh2 inconclusive, Autofluor counter inconclusive
COc1ccc2c(c1)CC1(CN2C)C(=O)NC(=O)N(CCc2ccccc2)C1=O (stereo unspecified)	none
O=[N+]([O-])c1cc(/C=N\Nc2nc(-c3ccccc3)cs2)ccc1O	none
CCCSc1ccc([C@H]2N[C@@](CC(C)C)(C(=O)OC)[C@H]3C(=O)N(CC)C(=O)[C@@H]23)cc1	none
Cc1cc2oc(C(=O)N(Cc3ccco3)C3CCS(=O)(=O)C3)cc(=O)c2cc1Cl (stereo unspecified)	Autofluor counter 23579
CCCS(=O)(=O)c1nnnn1-c1cccc(OC)c1	PfHsp40 rescue 408.2, Autofluor counter 19154
CC(/C=N/NC(=O)CNc1n[nH]c(=O)[nH]c1=O)c1ccccc1 (stereo unspecified)	Autofluor counter inconclusive
Cc1cccc2cc(C(c3nnnn3C(C)(C)C)N(Cc3ccco3)CC3CCCO3)c(=O)[nH]c12 (stereo unspecified)	Autofluor counter 21568
Cc1ccsc1/C=C1\SC(=S)N(CC2CCCO2)C1=O (stereo unspecified)	BoNT-A LC inh2 35, Anthrax LF prot 32
COc1cccc(C2C(C(=O)Nc3ccc(C)cc3C)=C(C)Nc3ncnn32)c1OC (stereo unspecified)	Autofluor counter 19983
CCN(CC)C(=O)CSCc1cnn(-c2ccccc2)c1-n1cccc1	BoNT-A LC inh2 inconclusive, Autofluor counter 22480
COc1ccc(-c2cc(-c3cc(F)ccc3O)[nH]n2)cc1OC	BoNT-A LC inh2 inconclusive, Autofluor counter 22604
COc1cc2[nH]cc(C(=O)NCc3ccccc3)c(=O)c2cc1OC	none
CN(C)S(=O)(=O)Oc1cccc(C(=O)Nc2ccc(Cl)c(Cl)c2)c1	PfHsp40 rescue 233
CCc1cccc(CC)c1NC(=O)CN1CCN(S(=O)(=O)c2ccccc2)CC1	none
CCOC(=O)/C=C1\Nc2ccccc2OC1=O	none
O=C(CCC(=O)N1CCN(S(=O)(=O)c2ccccc2)CC1)c1ccc(Br)cc1	none
O=C(Cc1cccs1)NCc1ccc(Cl)cc1Cl	BoNT F protease inconclusive
O=C(O)c1ccc(N/N=C/c2cccc(C(F)(F)F)c2)cc1	PfHsp40 rescue 64
Cc1ccc(OCCNC(=O)c2cccc(S(=O)(=O)NCc3ccccc3)c2)cc1	none
Cc1cc([N+](=O)[O-])nn1Cc1noc(C(=O)NCCc2ccccn2)n1	none
O=C(NC(=S)N1CCc2ccccc21)c1ccc(Br)o1	PfHsp40 rescue 36
COCCCn1c(=S)[nH]c(C)c(C)c1=O	none
COc1c(Cl)cc(C(=O)Nc2cccnc2)cc1Cl	none (no result: PfHsp40 rescue)
CC1(C(=O)NS(=O)(=O)Cc2cccc(Cl)c2)CCN1C(=O)c1ccc(C2CCCCC2)cc1 (stereo unspecified)	none (no result: MazEF act, PfHsp40 rescue)
CCN(c1ccc(OC)cc1)S(=O)(=O)c1nnc(NC(=O)COc2ccc(F)cc2)s1	none
COc1ccc(OC)c(S(=O)(=O)N2CCC(C(=O)N3CCCCCC3)CC2)c1	none
Cc1ccc(C(=O)NCC(=O)Nc2ccc(S(=O)(=O)Nc3cc(C)nc(C)n3)cc2)cc1	none
COc1cc(/C=C/C(=O)OCC(=O)N2CCCc3ccccc32)ccc1OC(F)F	none (no result: BoNT F protease, BoNT-A LC inh2, Anthrax LF prot, Autofluor counter)
CC1=C(C(=O)Nc2ccccc2)C(c2ccco2)NC(=O)N1 (stereo unspecified)	none
COc1cc2[nH]cc(C(=O)NCCc3ccccc3)c(=O)c2cc1OC	Autofluor counter 17186
O=C(NCCCN1CCCC1=O)NC1CCCCC1	none
CCOC(=O)c1c(C)[nH]c(C(=O)OCC(=O)Nc2cc(C)ccc2OC)c1C	none
CSc1cccc(NC(=S)N(CCCN2CCC(C)CC2)Cc2cccs2)c1	none
CCOc1ccc(-c2nn(-c3ccccc3)cc2/C=C2\SC(=S)N(Cc3ccco3)C2=O)cc1	BoNT-A LC inh2 37.0
COc1ccc(CCNC(=O)c2nnn(CC(=O)Nc3ccc(C)cc3C)c2N)cc1OC	none
COC1=C(c2ccccc2)C(=O)c2ccccc2C1=O	PfHsp40 rescue 224
CCOc1ccc(NC(=O)NCCN2C(C)CCCC2C)cc1 (stereo unspecified)	Autofluor counter 17584
COc1ccc(CN(Cc2cc3cc(OC)c(OC)cc3[nH]c2=O)C(=O)NC2CCCCC2)cc1	Autofluor counter 22119
Cc1nc(C)c(C(=O)NNC(=O)Nc2ccc(Cl)cc2)s1	BoNT F protease inconclusive
Cn1nc(C(F)(F)F)c(/C=N/OC(=O)c2ccccc2)c1SCc1ccc(Cl)cc1	Autofluor counter 21079
O=C(Nc1ccccc1)C1CCCCC1	BoNT-A LC inh2 inconclusive, Autofluor counter 21764
NNc1nc(-c2ccccc2)cc(-c2ccccc2O)n1	BoNT-A LC inh2 inconclusive, Autofluor counter 22292
Cc1cccc(C=Nc2ccccc2C(N)=O)c1	Autofluor counter 24521
CCOC(=O)CC(NC(=O)c1ccco1)c1ccc(C)cc1 (stereo unspecified)	none
COc1ccccc1NC(=O)CN1CCN(CC(=O)Nc2ccc(OCc3ccccc3)cc2)CC1	none
O=C(NCc1ccc2c(c1)OCO2)c1ccc(CS(=O)(=O)c2cccc(C(F)(F)F)c2)o1	none
Cc1ccc2[nH]c(=O)c(C(c3nnnn3C(C)(C)C)N3CCN(C(=O)c4ccco4)CC3)cc2c1 (stereo unspecified)	none
COc1ccc(NC(=O)CS(=O)(=O)c2cn(CC(=O)N3CCCC3)c3ccccc23)c(OC)c1	none
COc1ccc(/C=C2/N=C(SCC(=O)Nc3cc(C)on3)N(c3ccccc3)C2=O)cc1	MazEF act 70
